According to PubChem BioAssay (NCI):
Compounds without any hit were thinned out: in the full panel of roughly 83,000, 20% have a hit.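 Single-concentration screen, 48 h exposure, 96-well plates. Endpoint: percent growth. Below 10 = active.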 A number with no mark means an inactive call. Activity calls are given as the source filed them.

Legend:
Test in all cases: NCI-60 one-dose screen, 48 h (100 = growth as untreated, 0 = no growth, -100 = all killed)
Details in all cases: 10 µM unless noted
NCI-H23 lung = tested on: NCI-H23 lung
NCI-H226 lung = tested on: NCI-H226 lung
NCI-H322M lung = tested on: NCI-H322M lung
HOP-62 NSCLC = tested on: HOP-62 NSCLC
NCI-H460 lung = tested on: NCI-H460 lung
HOP-92 NSCLC = tested on: HOP-92 NSCLC
NCI-H522 lung = tested on: NCI-H522 lung
A549/ATCC NSCLC = tested on: A549/ATCC NSCLC
786-0 renal = tested on: 786-0 renal
COLO 205 colon = tested on: COLO 205 colon
DU-145 prostate = tested on: DU-145 prostate
K-562 leukemia = tested on: K-562 leukemia
MALME-3M melanoma = tested on: MALME-3M melanoma
MDA-MB-231 breast = tested on: MDA-MB-231 breast
RXF 393 renal = tested on: RXF 393 renal
SF-268 CNS = tested on: SF-268 CNS
SF-295 CNS = tested on: SF-295 CNS
SF-539 CNS = tested on: SF-539 CNS
UACC-257 melanoma = tested on: UACC-257 melanoma
M14 melanoma = tested on: M14 melanoma

O=C1c2ccccc2C(=O)c2sc(Nc3cccc(Cl)c3)nc21
growth (NCI-H23 lung): -51.4% (active)
growth (NCI-H226 lung): -44.3% (active)
growth (NCI-H322M lung): 64.5%
growth (HOP-62 NSCLC): -77.3% (active)
growth (NCI-H460 lung): 72.1%
growth (HOP-92 NSCLC): 65.2%
growth (NCI-H522 lung): -32% (active)
growth (A549/ATCC NSCLC): 30.7%
growth (786-0 renal): 8.79% (active)
growth (COLO 205 colon): 84.7%
growth (DU-145 prostate): -93.9% (active)
growth (K-562 leukemia): 6.87% (active)
growth (MALME-3M melanoma): -89.9% (active)
growth (MDA-MB-231 breast): -8.62% (active)
growth (RXF 393 renal): -11.5% (active)
growth (SF-268 CNS): -7.47% (active)
growth (SF-295 CNS): 66.2%
growth (SF-539 CNS): -91.5% (active)
growth (UACC-257 melanoma): -74.9% (active)
growth (M14 melanoma): -89.1% (active)

CCC(=O)Sc1ccccc1C(=O)Nc1ccc(Cl)cc1
growth (NCI-H23 lung): 46.1%
growth (NCI-H226 lung): 52.7%
growth (NCI-H322M lung): 55.4%
growth (HOP-62 NSCLC): 76.5%
growth (NCI-H460 lung): 34.5%
growth (HOP-92 NSCLC): 16.3%
growth (NCI-H522 lung): 67.3%
growth (A549/ATCC NSCLC): 76.5%
growth (786-0 renal): 57%
growth (COLO 205 colon): 84.7%
growth (DU-145 prostate): 74.3%
growth (K-562 leukemia): 19.4%
growth (MALME-3M melanoma): 6.61% (active)
growth (MDA-MB-231 breast): 67.2%
growth (RXF 393 renal): 88.2%
growth (SF-268 CNS): 56.4%
growth (SF-295 CNS): 35.5%
growth (SF-539 CNS): 49.7%
growth (UACC-257 melanoma): 94.7%
growth (M14 melanoma): 42.4%

OC(CNc1ccnc2cc(Cl)ccc12)CNc1ccnc2cc(Cl)ccc12
growth (NCI-H23 lung): 72%
growth (NCI-H226 lung): 39.3%
growth (NCI-H322M lung): 52.1%
growth (HOP-62 NSCLC): 98.7%
growth (NCI-H460 lung): 63.5%
growth (HOP-92 NSCLC): 77.6%
growth (NCI-H522 lung): -3.14% (active)
growth (A549/ATCC NSCLC): 95.3%
growth (786-0 renal): 95.5%
growth (COLO 205 colon): -55.4% (active)
growth (DU-145 prostate): 57.4%
growth (K-562 leukemia): 2.44% (active)
growth (MALME-3M melanoma): -77.9% (active)
growth (MDA-MB-231 breast): -56.5% (active)
growth (RXF 393 renal): 97.4%
growth (SF-268 CNS): 82.2%
growth (SF-295 CNS): 71.6%
growth (SF-539 CNS): -79.8% (active)
growth (UACC-257 melanoma): 93.5%
growth (M14 melanoma): 20.1%

Cc1ccc(C(=Nc2ccccc2)N=P(c2ccccc2)(c2ccccc2)c2ccccc2)cc1
growth (NCI-H23 lung): -24.5% (active)
growth (NCI-H226 lung): -46.2% (active)
growth (NCI-H322M lung): -29.4% (active)
growth (HOP-62 NSCLC): -90.2% (active)
growth (NCI-H460 lung): -75.2% (active)
growth (HOP-92 NSCLC): -43.1% (active)
growth (NCI-H522 lung): -55.8% (active)
growth (A549/ATCC NSCLC): 6.89% (active)
growth (786-0 renal): -55% (active)
growth (COLO 205 colon): -87.8% (active)
growth (DU-145 prostate): -0.576% (active)
growth (K-562 leukemia): 15.6%
growth (MALME-3M melanoma): -67.8% (active)
growth (MDA-MB-231 breast): -41% (active)
growth (RXF 393 renal): -23.3% (active)
growth (SF-268 CNS): -0.449% (active)
growth (SF-295 CNS): -93.4% (active)
growth (SF-539 CNS): -42.9% (active)
growth (UACC-257 melanoma): -17.3% (active)
growth (M14 melanoma): -79% (active)

O=C1C=CC(=O)N1C1c2ccccc2-c2ccccc21
growth (NCI-H23 lung): 98.1%
growth (NCI-H226 lung): 95.6%
growth (NCI-H322M lung): 94.6%
growth (HOP-62 NSCLC): 96.3%
growth (NCI-H460 lung): 96.5%
growth (HOP-92 NSCLC): 67.5%
growth (NCI-H522 lung): 29.4%
growth (A549/ATCC NSCLC): 91.4%
growth (786-0 renal): 75.2%
growth (COLO 205 colon): 20%
growth (DU-145 prostate): 103%
growth (K-562 leukemia): 18.5%
growth (MALME-3M melanoma): 90.1%
growth (MDA-MB-231 breast): 97.9%
growth (RXF 393 renal): 80.5%
growth (SF-268 CNS): 102%
growth (SF-295 CNS): 99.5%
growth (SF-539 CNS): 98.3%
growth (UACC-257 melanoma): 85.7%
growth (M14 melanoma): 96.5%

CC(C)(C)CC(C)(C)c1ccc(OCCSC(=N)N)cc1
growth (NCI-H23 lung): 60.7%
growth (NCI-H226 lung): 71.8%
growth (NCI-H322M lung): 71.6%
growth (HOP-62 NSCLC): 98.4%
growth (NCI-H460 lung): 35%
growth (HOP-92 NSCLC): 17.7%
growth (NCI-H522 lung): 48.3%
growth (A549/ATCC NSCLC): 77.2%
growth (786-0 renal): 28.2%
growth (COLO 205 colon): -76.9% (active)
growth (DU-145 prostate): 72.4%
growth (K-562 leukemia): 0.322% (active)
growth (MALME-3M melanoma): -0.257% (active)
growth (MDA-MB-231 breast): -7.07% (active)
growth (RXF 393 renal): 60.8%
growth (SF-268 CNS): 55%
growth (SF-295 CNS): -34.7% (active)
growth (SF-539 CNS): -6.57% (active)
growth (UACC-257 melanoma): 76.7%
growth (M14 melanoma): -48.5% (active)
